According to PubChem BioAssay (NCI):
About 79,000 compounds went through this panel and 15% of them were active in at least one assay; those are over-represented in the sample as a whole. Activity calls are given as the source filed them. No stated cut-off is given here; in the data, active means growth inhibition above about 70%; inactive means the rest.

What was measured:
[1] = NCI Yeast Anticancer Drug Screen. Data for the rad50 strain (AID 155);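 further: 0% = growth of vehicle-only cultures of the same strain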; settings: S. cerevisiae rad50 strain growth inhibition, active compounds read high
How it was run: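 Cells are treated with compound, grown, and their growth is then scored against vehicle-only cultures of the same repair-deficient yeast strain.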

[2] = NCI Yeast Anticancer Drug Screen. Data for the mec2-1 strain (AID 157); settings: S. cerevisiae mec2-1 strain, active compounds read high
How it was run: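 Strain: mec2-1 (DNA repair/cell cycle alteration). Compound exposure, then growth measured; inhibition expressed relative to vehicle.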

[3] = NCI Yeast Anticancer Drug Screen. Data for the sgs1 mgt1 strain (AID 161);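 further: 0% = growth of cultures given vehicle only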; settings: S. cerevisiae sgs1 mgt1 strain, active compounds read high
How it was run: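 Test agents were incubated with a DNA-repair-mutant yeast strain. Growth was then read and compared against vehicle-treated controls.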

[4] = NCI Yeast Anticancer Drug Screen. Data for the cln2 rad14 strain (AID 165);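 further: 0% = growth equal to vehicle treated cultures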; settings: S. cerevisiae cln2 rad14 strain, active compounds read high
How it was run: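 Compounds are applied to the cln2 rad14 yeast strain, and growth is then compared with that of vehicle-treated cultures to give inhibition.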

[5] = NCI Yeast Anticancer Drug Screen. Data for the bub3 strain (AID 167); settings: S. cerevisiae bub3 mutant strain, active compounds read high
How it was run: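 Part of a panel of yeast mutants defective in DNA damage repair or cell cycle regulation. Each strain is grown with compound, and inhibition is calculated relative to solvent-treated cultures.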

[6] = NCI Yeast Anticancer Drug Screen. Data for the mlh1 rad18 strain (AID 175); settings: S. cerevisiae mlh1 rad18 strain growth inhibition, active compounds read high
How it was run: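 Read-out is yeast growth inhibition, calculated against vehicle-only controls. The compound was applied to a strain engineered with DNA damage repair alterations.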

[7] = at 5.0 µM (retest, dose inferred, filed as 0.5)
[8] = at 50.0 µM (retest, dose inferred, filed as 5.0)

Measured: growth inhibition

CN(C)C(=S)Oc1ccc(C(C)(C)C)cc1
inactive: [1]; [7] -156% | [1]; [8] -68% | [1]; at 50.0 µM 50.9% | [2]; [7] -53% | [2]; [8] -59% | [2]; at 50.0 µM -14.4% | [3]; [7] -65% | [3]; [8] -47% | [3]; at 50.0 µM 40.5% | [4]; [7] -72% | [4]; [8] -68% | [4]; at 50.0 µM -34.7% | [5]; [7] -65% | [5]; [8] -27% | [5]; at 50.0 µM 60.4% | [6]; [7] -129% | [6]; [8] -123% | [6]; at 50.0 µM 29.1%

CSC(=S)n1nc(-c2ccccc2)c(N=Nc2ccc(Br)cc2)c1-c1ccccc1
inactive: [1]; [7] 6% | [1]; [8] 14% | [1]; at 50.0 µM 41% | [2]; [7] 9% | [2]; [8] 25% | [2]; at 50.0 µM 23.9% | [3]; [7] 5% | [3]; [8] 25% | [3]; at 50.0 µM 6.15% | [4]; [7] 10% | [4]; [8] 4% | [4]; at 50.0 µM 49.9% | [5]; [7] 13% | [5]; [8] 34% | [5]; at 50.0 µM 0.05% | [6]; [7] 5% | [6]; [8] 19% | [6]; at 50.0 µM -10.2%

O=P(O)(O)Oc1c(O)c2ccccc2c2ccccc12
inactive: [1]; [7] 14% | [2]; [7] 22% | [3]; [7] 17% | [4]; [7] 5% | [5]; [7] 25% | [6]; [7] 17%
active: [1]; [8] 73% | [1]; at 50.0 µM 91.4% | [2]; [8] 95% | [2]; at 50.0 µM 94.8% | [3]; [8] 85% | [3]; at 50.0 µM 97.5% | [4]; [8] 97% | [4]; at 50.0 µM 97% | [5]; [8] 92% | [5]; at 50.0 µM 99.6% | [6]; [8] 94% | [6]; at 50.0 µM 99.3%

CCCCCCCCCCC(NC(C)=O)(C(=O)OCC)C(=O)OCC
active: [1]; [8] 98% | [1]; at 50.0 µM 97.5% | [2]; [8] 99% | [2]; at 50.0 µM 98% | [3]; [8] 99% | [4]; [8] 99% | [4]; at 50.0 µM 98.3% | [5]; [8] 98% | [5]; at 50.0 µM 94.5% | [6]; [8] 98% | [6]; at 50.0 µM 82.8%
inactive: [1]; [7] -9% | [2]; [7] -3% | [3]; [7] -3% | [3]; at 50.0 µM 67.3% | [4]; [7] -5% | [5]; [7] 0% | [6]; [7] 11%

O=P(OCCCl)(OCCCl)C(Nc1cccc2ccccc12)c1ccccc1 (configuration not stated)
inactive: [1]; [7] 7% | [2]; [7] -8% | [3]; [7] 5% | [4]; [7] -1% | [5]; [7] 1% | [6]; [7] 4%
active: [1]; [8] 86% | [1]; at 50.0 µM 91% | [2]; [8] 72% | [2]; at 50.0 µM 91.4% | [3]; [8] 86% | [3]; at 50.0 µM 88.5% | [4]; [8] 86% | [4]; at 50.0 µM 87.5% | [5]; [8] 87% | [5]; at 50.0 µM 86.7% | [6]; [8] 84% | [6]; at 50.0 µM 90.2%

O=C1c2ccccc2C(=O)c2ncccc21
active: [1]; [8] 91% | [1]; at 50.0 µM 96.3% | [2]; [8] 86% | [2]; at 50.0 µM 94.4% | [3]; [8] 89% | [3]; at 50.0 µM 93.3% | [4]; [8] 85% | [4]; at 50.0 µM 86.5% | [5]; [8] 87% | [5]; at 50.0 µM 91% | [6]; [8] 95% | [6]; at 50.0 µM 97.8%
inactive: [1]; [7] 14% | [2]; [7] 8% | [3]; [7] 8% | [4]; [7] -2% | [5]; [7] 11% | [6]; [7] 37%

c1ccc2c3ccn4ccc5c6ccccc6[nH]c5c4c-3nc2c1
active: [1]; [8] 96% | [2]; [8] 88% | [3]; [8] 93% | [5]; [8] 96% | [6]; [8] 98% | [6]; at 50.0 µM 85.4%
inactive: [1]; [7] 38% | [1]; at 50.0 µM 65.3% | [2]; [7] 28% | [2]; at 50.0 µM 47.1% | [3]; [7] 27% | [3]; at 50.0 µM 47.2% | [4]; [7] 24% | [4]; [8] 39% | [4]; at 50.0 µM 34.1% | [5]; [7] 29% | [5]; at 50.0 µM 43.8% | [6]; [7] 33%

COc1cc(NCCCCCNC2CCCCC2)c2ncccc2c1
inactive: [1]; [7] 2% | [1]; [8] 64% | [2]; [7] -4% | [2]; [8] 17% | [2]; at 50.0 µM 46.5% | [3]; [7] 21% | [3]; [8] 63% | [4]; [7] 7% | [4]; [8] 32% | [4]; at 50.0 µM 19.9% | [5]; [7] 14% | [5]; [8] 57% | [6]; [7] -18% | [6]; [8] 27%
active: [1]; at 50.0 µM 83.2% | [3]; at 50.0 µM 74.1% | [5]; at 50.0 µM 83.6% | [6]; at 50.0 µM 74.2%

COc1cc(C2C(C(=O)Nc3ccc(Cl)c(Cl)c3)=C(C)NC(C)=C2C(=O)Nc2ccc(Cl)c(Cl)c2)ccc1O
inactive: [1]; [7] 19% | [1]; [8] 19% | [2]; [7] -4% | [2]; [8] -4% | [3]; [7] 2% | [3]; [8] 2% | [4]; [7] 7% | [4]; [8] 7% | [5]; [7] 13% | [5]; [8] 13% | [6]; [7] 8% | [6]; [8] 8%
active: [1]; at 50.0 µM 91% | [2]; at 50.0 µM 90.6% | [3]; at 50.0 µM 88.7% | [4]; at 50.0 µM 88.8% | [5]; at 50.0 µM 91.2% | [6]; at 50.0 µM 89.5%
